# Tested on: Vero E6 infected with SARS-CoV-2
# Test: SARS-CoV-2 infection rate relative to infected DMSO; higher = more infection, active = 60 or less
# Conditions: 24 h
row,Structure (SMILES),SARS-CoV-2 infection rate
1,Nc1ccccc1NC(=O)c1ccc(CNc2nccc(-c3cccnc3)n2)cc1 [mocetinostat] (0.833333 µM),104% (inactive)
2,N#Cc1ccc(Oc2ccc3c(c2)COB3O)cc1 [crisaborole] (10 µM),105% (inactive)
3,CCOC(=O)[C@H](Cc1ccccc1)NC(=O)c1cc(Cl)c(OCCN2CCN(C)CC2)c(Cl)c1O (10 µM),76.5% (inactive)
4,CCOC1O[C@H]([C@@H](COCc2ccccc2)OCc2ccccc2)[C@H](OCc2ccccc2)[C@H]1O (stereo not given in full) [tribenoside] (10 µM),102% (inactive)
5,O=C(OC[C@H]1O[C@@H](OC(=O)c2cc(O)c(O)c(OC(=O)c3cc(O)c(O)c(O)c3)c2)[C@H](OC(=O)c2cc(O)c(O)c(OC(=O)c3cc(O)c(O)c(O)c3)c2)[C@@H](OC(=O)c2cc(O)c(O)c(OC(=O)c3cc(O)c(O)c(O)c3)c2)[C@@H]1OC(=O)c1cc(O)c(O)c(OC(=O)c2cc(O)c(O)c(O)c2)c1)c1cc(O)c(O)c(OC(=O)c2cc(O)c(O)c(O)c2)c1 [tannic-acid] (10 µM),114% (inactive)
6,C1CCN2C[C@@H]3C[C@@H](CN4CCCC[C@@H]34)[C@H]2C1 [sparteine-sulfate] (10 µM),112% (inactive)
7,C1CCC(/N=C(\NC23CC4CC(CC(C4)C2)C3)N2CCOCC2)CC1 (10 µM),110% (inactive)
8,Cc1sc2c(c1C)C(c1ccc(Cl)cc1)=N[C@@H](CC(=O)Nc1ccc(OCCOCCOCCOCCNc3cccc4c3C(=O)N(C3CCC(=O)NC3=O)C4=O)cc1)c1nnc(C)n1-2 (stereo not given in full) (10 µM),100% (inactive)
9,Cc1nnc(-c2ccc3occ(-c4ccc([S+](C)[O-])cc4)c3c2)o1 (stereo not given) (10 µM),92.5% (inactive)
10,CC(C)(Sc1ccncc1-c1ccc(C#N)c2ccccc12)C(=O)O [verinurad] (10 µM),98% (inactive)
11,CCC[C@@H]1C[C@@H](C(=O)N[C@@H]([C@H]2O[C@H](SC)[C@H](O)[C@@H](O)[C@H]2O)[C@H](C)Cl)N(C)C1 (10 µM),102% (inactive)
12,Cc1ccc(-c2ncc(Cl)cc2-c2ccc(S(C)(=O)=O)cc2)cn1 [etoricoxib] (10 µM),114% (inactive)
13,CN(C)CCCNC(=O)c1ccc(-c2cc(O)c3ncccc3c2)cc1 (0.833333 µM),108% (inactive)
14,CC[C@H](CC[C@@H](C)[C@H]1CC[C@H]2[C@@H]3CC=C4C[C@@H](O[C@@H]5O[C@H](CO)[C@@H](O)[C@H](O)[C@H]5O)CC[C@]4(C)[C@H]3CC[C@]12C)C(C)C [daucosterol] (10 µM),102% (inactive)
15,NC(=O)c1cn(Cc2c(F)cccc2F)nn1 [rufinamide] (10 µM),102% (inactive)
16,C=CCOc1ccccc1OCC(O)CNC(C)C (stereo not given) [oxprenolol] (10 µM),114% (inactive)
17,CCCC(C)C1(CC)C(=O)NC(=S)NC1=O (stereo not given) [thiopental] (10 µM),110% (inactive)
18,CC(=O)O[C@H]1Cc2ccccc2N(C(N)=O)c2ccccc21 [eslicarbazepine-acetate] (10 µM),106% (inactive)
19,CNCCc1ccc(O)c(O)c1 [deoxyepinephrine] (10 µM),106% (inactive)
20,COc1cn(-c2ccc(-n3cccn3)cc2F)nc(-c2ccnn2-c2ccccc2)c1=O (10 µM),112% (inactive)

row,Structure (SMILES),SARS-CoV-2 infection rate
1,CCCNS(=O)(=O)Nc1ncnc(OCCOc2ncc(Br)cn2)c1-c1ccc(Br)cc1 [macitentan] (10 µM),112% (inactive)
2,O=C1CCC[C@@H]2[C@H]3CCC[N+]4([O-])CCC[C@@H](CN12)[C@@H]34 (stereo not given in full) [oxymatrine] (10 µM),100% (inactive)
3,CN(C)C/C=C(/c1ccc(Br)cc1)c1cccnc1 [zimelidine] (10 µM),97% (inactive)
4,COc1cc(C(=O)NS(=O)(=O)c2ccccc2C)ccc1Cc1cn(C)c2ccc(NC(=O)OC3CCCC3)cc12 [zafirlukast] (10 µM),105% (inactive)
5,Cc1cc(-c2nncc3c(C(C)(C)C)c(OCc4ncnn4C)nn23)no1 (10 µM),95% (inactive)
6,CC[C@H]1[C@@H]2C[C@H]3[C@@H]4N(C)c5ccccc5[C@]45C[C@@H]([C@@H]2[C@H]5O)N3[C@@H]1O [ajmaline] (10 µM),106% (inactive)
7,CC[C@@]1(O)C(=O)OCc2c1cc1n(c2=O)Cc2cc3ccccc3nc2-1 [camptothecin] (0.833333 µM),114% (inactive)
8,COc1ccccc1N1CCN(CCN(C(=O)C2CCCCC2)c2ccccn2)CC1 (10 µM),118% (inactive)
9,OCCN1CCN(CC/C=C2/c3ccccc3Sc3ccc(Cl)cc32)CC1 [zuclopenthixol] (0.833333 µM),110% (inactive)
10,COc1ccc(CCc2nc3cc(-c4c(C)noc4C)ccc3n2C[C@H](C)N2CCOCC2)cc1Cl (0.833333 µM),113% (inactive)
11,CCC(C)SSc1ncc[nH]1 (stereo not given) (10 µM),95% (inactive)
12,C=C1CC[C@H](O)C/C1=C/C=C1\CCC[C@]2(C)[C@@H]([C@H](C)CCCC(C)(C)O)CC[C@@H]12 [calcifediol] (10 µM),115% (inactive)
13,O=C(CN1CCN(C(=O)c2ccco2)CC1)Nc1cc(C(F)(F)F)ccc1Cl (10 µM),103% (inactive)
14,COc1cccc(CCc2ccccc2OCC(CN(C)C)OC(=O)CCC(=O)O)c1 (stereo not given) [sarpogrelate] (10 µM),100% (inactive)
15,O=c1ccc2ccc(OCCCCN3CCN(c4cccc5sccc45)CC3)cc2[nH]1 [brexpiprazole] (10 µM),98.5% (inactive)
16,CCOc1nc2cccc(C(=O)OC(C)OC(=O)OC3CCCCC3)c2n1Cc1ccc(-c2ccccc2-c2nn[nH]n2)cc1 (stereo not given) [candesartan-cilexetil] (10 µM),92.5% (inactive)
17,Cc1cccc(CN2CCN(C(c3ccccc3)c3ccc(Cl)cc3)CC2)c1 (stereo not given) [meclizine] (10 µM),108% (inactive)
18,Cc1ccc2c(-c3ccccc3)nc(=O)n(C(C)C)c2c1 [proquazone] (10 µM),103% (inactive)
19,CN1CCN(CCCCN2C(=O)CN(/N=C/c3ccc(-c4ccc(Cl)cc4)o3)C2=O)CC1 [azimilide] (10 µM),102% (inactive)
20,O=c1c(O)c(-c2ccc(O)c(O)c2)oc2cc(O)ccc12 [fisetin] (10 µM),111% (inactive)

# Reference: the supplement of paper PMC13380429
